Most compounds without a hit are left out; they make up all but 19% or so of the library.
ELG1 repair inh: ELG1-dependent DNA repair inhibition; AID 504467; hit rate 2.3% among 330,000; Potency, µM (highest dose often 46.1 µM), for inactives: at the top dose activity change, negative = inhibition, most hits filed as inhibitors; HEK293T ELG1-luciferase reporter, luminescence, 16 h; DNA damage induced by 5-fluorouridine; also: potency is read from the fitted curve at half-maximal effect; nearly all actives have a fitted effect of over 55% in size
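Reporter activity after DNA damage by 5-fluorouridine is monitored. Compound-treated cells incubate 16 hr at 37 °C, then ONE-Glo is added for 30 min before luminescence reading.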
IL-1B inflam inh: inhibitors of inflammasome signaling (IL-1 beta secretion); THP-1 LPS/ATP IL-1B secretion, AlphaLISA, 16 h; stronger effect = lower value; activity change, % at 57.5 µM; hit rate 4.7% among 360,000; AID 743279; in the data active = activity change below about -50%; inconclusive = mostly about -30% to -49%
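THP-1 cells pretreated 1 hr with compounds (up to 57.5 uM final), then stimulated with LPS (250 ng/mL final) plus ATP (1.25 mM final); secreted IL-1B measured by AlphaLISA after 16 hr, decreased signal indicating inhibition.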
HT1080 IDH1KD tx: toxicity to HT-1080 IDH1 knockdown cells (counter line). HT-1080 IDH1 knockdown viability, ATP luminescence, 48 h. Potency, µM (highest dose often 46.1 µM), without a hit: top-dose activity, negative = toxicity, usual class: cytotoxic. hit rate 2% among 360,000;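 also: potency is read from the fitted curve at half-maximal effect; 0% = DMSO wells and -100% = cell-free medium wells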
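Knockdown cells (IDH1KD HT-1080) received compounds 2 h after plating at 750 cells/well and were kept 48 h at 37 °C in 5% FBS RPMI. A CellTiter-Glo luminescence read gave % activity for curve fitting.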
DT40 TDP1 CPT: growth inhibition of DT40 Tdp1-/-;hTDP1 cells with camptothecin (screen for TDP1 inhibitors); chicken DT40 Tdp1-/-;hTDP1 cells + 20 nM CPT, ATP luminescence, 48 h; Potency, µM (series often up to 46.2 µM), without a hit: at the top dose activity change, negative = growth inhibition, usual class: inhibitors; AID 686979; hit rate 12% among 420,000; also: potency is read from the fitted curve at half-maximal effect; nearly all actives have a fitted effect of over 55% in size
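Cell growth measured by CellTiter-Glo luminescence after a minimum 48 h, 37 C compound exposure with 20 nM CPT in Tdp1-knockout DT40 cells stably expressing hTDP1, seeded 400/well; qHTS titration format.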
HT1080-NT tox: kills 2HG-producing HT-1080-NT fibrosarcoma cells | HT-1080-NT fibrosarcoma viability, CellTiter-Glo ATP luminescence, 48 h | Potency, µM (top dose mostly 46.1 µM), for the others: top-dose activity, negative = less viability, most hits filed as cytotoxic | hit rate 1.6% among 360,000;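 also: NT is the 2HG producing partner of a matched IDH1 knockdown line; potency is read from the fitted curve at half-maximal effect; 0% = DMSO-treated cells and -100% = media-only wells without cells; nearly all actives have a fitted effect of over 55% in size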
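A 48-hour cytotoxicity screen used HT-1080-NT cells plated 2 hours before compound delivery. ATP-based CellTiter-Glo luminescence measured viability, normalized to DMSO and no-cell controls.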
TDP1 cell noCPT: qHTS for Inhibitors of human tyrosyl-DNA phosphodiesterase 1 (TDP1): qHTS in cells in absence of CPT; DT40 Tdp1-/- hTDP1 cells, no CPT, ATP luminescence, 48 h; Potency, µM (series often up to 46.2 µM), for inactives: top-dose activity change, negative = growth inhibition, most hits filed as inhibitors; hit rate 15% among 420,000; also: potency is read from the fitted curve at half-maximal effect; nearly all actives have a fitted effect of over 55% in size
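Growth of hTDP1-complemented DT40 Tdp1-knockout cells is measured by ATP luminescence after at least 48 hr compound exposure at 37 °C, with DMSO substituting for the 20 nM CPT used in the parallel screen.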
* = called active by the depositor; i = inactive; u = inconclusive; x = not tested or not shown; [ ] = remark or other dose. Unless noted, calls follow the shape of the dose curve; as a rule, active = well fitted curve in the direction sought with a large enough effect; inconclusive = small, poorly fitted or top-dose-only effect, or another doubt; inactive = no such curve, though single readings can be large; an effect the other way counts as inactive or inconclusive. Unless noted, % is scaled to controls: 0 for no effect and ±100 for the full control effect.

SMILES	ELG1 repair inh	IL-1B inflam inh	HT1080 IDH1KD tx	DT40 TDP1 CPT	HT1080-NT tox	TDP1 cell noCPT
CN(Cc1ccc(Cl)cc1)C(=O)c1ccc(S(=O)(=O)NCc2ccco2)cc1	-3%	-9	-4%	u	-1%	-24%
CCOC(=O)c1[nH]c2ccc(OCC)cc2c1NC(=O)CN1CCC2(CC1)OCCO2	8.2µM*	-14	-7%	u	-1%	u
COc1ccc(NC(=O)C2=C(C)Nc3c(C(=O)Nc4ccc(C)cc4)cnn3C2c2cc(OC)ccc2OC)cc1 (configuration not stated)	x	x	x	-4%	x	u
Cc1ccc(-c2ccc(=O)n(CC(=O)NCCc3ccccc3)n2)cc1	x	x	x	-6%	x	-27%
COc1cccc(-c2nc(N(C)C)c3ccccc3n2)c1	x	x	x	3%	x	u
CCc1nc2c(OCc3cccc(Cl)c3)cccn2c1N(C)C(=O)CC(C)C	x	2	u	u	u	21µM*
COc1ccc(CCNC(=O)c2cc(-c3ccccc3OC)on2)cc1OC	16µM*	u	1%	u	7%	21µM*
COc1ccc(CCNC(=O)CSc2nnc(Cc3cccn3C)n2C)cc1OC	5%	2	17%	-15%	15%	-9%
CC(=O)c1ccc(NC(=O)CSc2cn(CC(=O)N3CCCCC3)c3ccccc23)cc1	x	x	x	u	x	21µM*
O=C1O[C@@H](c2ccccc2)C[C@@H](O)C(=O)CCCc2ccccc21	x	10	2%	u	-9%	u
O=C1NC[C@@H](CCCCN2CCN(CCc3ccccc3)C(=O)C2=O)N(CCC2CCCCC2)C1=O	x	4	u	-4%	17%	-8%
CCOc1ccccc1CN1CCCC(C(=O)c2ccc(OC)c(OC)c2)C1 (configuration not stated)	-19%	0	-18%	u	-1%	u
O=C(c1cccc(N2C(=O)C3CC=CCC3C2=O)c1)N1CCCc2ccccc21 (configuration not stated)	u	18	1%	u	6%	1.5µM*
CCOC(=O)C1=C(c2ccccc2)NC(=S)NC1c1ccc(C)c([N+](=O)[O-])c1 (configuration not stated)	u	57	-16%	23µM*	-20%	16µM*
COc1cc(NC(=O)NCCN2CCN(c3ccc(Cl)cc3)CC2)ccc1C	u	-60*	-2%[9.24 µM]	u	u	u
CCc1cccc(CC)c1NC(=O)CCS(=O)(=O)c1ccc2c(c1)CCN2C(C)=O	x	x	x	-23%	x	-18%
O=C(O)c1ccc(CSc2nnc(-c3ccccc3)n2-c2ccccc2)cc1	8%	10	-10%	-6%	-6%	-1%
Cc1n[nH]c(=S)n(/N=C/c2cccs2)c1=O	16%	-6	1%	u	-9%	6.5µM*
c1ccc(CCc2nn3c(Cn4cnc5ccccc54)nnc3s2)cc1	-17%	2	u	18µM*	-21%	18µM*
Cc1ccc(S(C)(=O)=O)cc1C(=O)N1CC(C(N)=O)Oc2ccccc21 (configuration not stated)	-1%	17	23%	-1%	23%	-1%
O=C(Nc1ccc2nc(SCC(=O)N3CCCC3)sc2c1)c1ccc(Br)cc1	x	x	x	-30%	x	u
C[C@H]1[C@H](C)CC[C@]2(C(=O)O)CC[C@]3(C)C(=CCC4[C@@]5(C)C[C@@H](O)[C@H](O)[C@@](C)(CO)[C@@H]5CC[C@]43C)[C@H]12 (some centres not stated)	x	x	x	1%	x	u
COC(=O)Cc1ccc(NC(=S)N2CCN(c3cc(Cl)ccc3C)CC2)cc1	u	6	-16%	u	-3%	u
CCCCC1=NN(C(=O)c2cocc2C)C(O)(C(F)(F)F)C1 (configuration not stated)	-12%	-14	-26%	u	4%	u
Cc1nonc1CN(C)C(=O)CC1C(=O)NCCN1Cc1cccc(C(F)(F)F)c1 (configuration not stated)	-5%	-3	-1%	-12%	1%	-12%
SMILES	ELG1 repair inh	IL-1B inflam inh	HT1080 IDH1KD tx	DT40 TDP1 CPT	HT1080-NT tox	TDP1 cell noCPT
CCOc1ncccc1C(=O)Nc1ccc(C)c(S(=O)(=O)N2CCCCCC2)c1	21µM*	-4	-18%	18µM*	-9%[9.24 µM]	u
Fc1cccc(Cl)c1CNc1n[nH]c(-c2ccco2)n1	x	x	x	u	x	-29%
O=C(CNc1ccc2ccccc2c1)N/N=C/c1ccc([N+](=O)[O-])o1	-16%	-9	u	15µM*	u	21µM*
COc1ccc2c(C(=O)NCc3ccc4c(c3)OCO4)c(-c3ccc(S(C)(=O)=O)cc3)sc2c1	u	49	7%	23µM*	8%	16µM*
COc1ccccc1-c1cnc(C(O)c2ccc(Cl)c(Cl)c2)[nH]1 (configuration not stated)	x	-19	u	u	-27%	16µM*
CC(C)[C@]1(c2ccccc2)ON(c2ccccc2C(F)(F)F)C1=O	0%	x	x	x	x	x
O=C(NCCCN1CCCC1)C1CCN(C(=O)c2cc3sccc3n2Cc2ccc(F)cc2)CC1	7%	4	u	16µM*	u	u
CC(=O)c1ccc(S(=O)(=O)Nc2ccc(C(=O)N(C)CC(=O)Nc3cccc(C)c3C)cc2)cc1	-7%	11	-1%	-9%	-3%	-3%
Cc1ccc(NC(=O)Nc2nnc(N(C)C3CCCCC3)s2)c(Cl)c1	x	x	x	16µM*	x	u
COc1cccc(NC(=O)CCC(=O)Nc2ccc3nc(N4CCOCC4)cc(C)c3c2)c1	-24%	-3	1%	u	7%	15µM*
COc1cc(NC(=O)COc2cc(O)c3c(c2)OC(C)(C)CC3=O)cc(OC)c1OC	10µM*	-3	u	0.46µM*	-20%	0.26µM*
Cc1ccccc1/C=N/NC(=O)Cn1cnc([N+](=O)[O-])n1	18%	20	1%	-10%	2%	3%
CCc1ccccc1NC(=O)NC1CC2CCC(C1)N2Cc1cccs1 (configuration not stated)	-2%	-6	u	u	1%	-26%
CC1Cc2ccccc2N1C(=O)CN1CCN(S(=O)(=O)c2cccs2)CC1 (configuration not stated)	-6%	0	0%	u	10%	15µM*
CCOc1ccc(CNC(=O)c2cnc3sc(N(CC)CC)nn3c2=O)cc1OC	x	x	x	-27%	x	u
O=C(NCCc1ccc(F)cc1)Nc1ccc2c(c1)OCO2	u	u	7%	18µM*	-1%	u
Nc1nc2cc(Cl)c(Br)cc2o1	x	12	25%	-1%	20%	-12%
O=C(NCC1CCCO1)c1ccccc1NS(=O)(=O)c1cc([N+](=O)[O-])ccc1Cl (configuration not stated)	u	32	-7%	15µM*	-11%	u

Compound activity as filed in PubChem BioAssay.
